The source of these data is PubChem BioAssay (NCI).

Molecules are shown by their SMILES. This is part of a sample that, as a whole, favours compounds with a hit. Of some 83,000 tested, about 20% had one in any assay.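 Activity criterion: percent growth below 10, measured after cells in 96-well plates were exposed to a single compound concentration for 48 hours.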 Unmarked numbers belong to inactive results. Active and inactive are the calls of the source.

Holding throughout (test): NCI-60 one-dose screen, 48 h (100 = growth as untreated, 0 = no growth, -100 = all killed)
Experiment [1] concerns HCT-15 colon. The conditions noted are these: 10 µM.
Experiment [2] deals with HT29 colon. The following applies: 10 µM.
Experiment [3] has as its system SNB-75 CNS. The conditions noted are these: 10 µM.
Experiment [4] deals with SNB-19 CNS. The following applies: 10 µM.
Experiment [5] relates to U251 CNS. The following applies: 10 µM.
Experiment [6] deals with PC-3 prostate. The conditions noted are these: 10 µM.
In experiment [7] the test system is SK-MEL-5 melanoma. The conditions noted are these: 10 µM.
Experiment [8] deals with LOX IMVI melanoma. The conditions noted are these: 10 µM.
For experiment [9], the system named is SK-MEL-28 melanoma. The following applies: 10 µM.
In experiment [10] the test system is SK-MEL-2 melanoma. The conditions noted are these: 10 µM.
The subject of experiment [11] is EKVX NSCLC. The conditions noted are these: 10 µM.
The subject of experiment [12] is SN12C renal. The conditions noted are these: 10 µM.
Experiment [13] has as its system UO-31 renal. The conditions noted are these: 10 µM.
Experiment [14] relates to TK-10 renal. The conditions noted are these: 10 µM unless noted.
Experiment [15] concerns ACHN renal. The conditions noted are these: 10 µM.
In experiment [16] the test system is CAKI-1 renal. The following applies: 10 µM.
Experiment [17] has as its system A498 renal. The conditions noted are these: 10 µM.
Experiment [18] has as its system CCRF-CEM leukemia. The conditions noted are these: 10 µM.
Experiment [19] deals with MOLT-4 leukemia. The conditions noted are these: 10 µM.
For experiment [20], the system named is UACC-62 melanoma. The conditions noted are these: 10 µM unless noted.

With `CCCCC1C(=O)N(c2ccccc2)N(c2ccccc2)C1=O`, the growth is 102% in [1]; 104% in [2]; 117% in experiment [3]; 102% in experiment [4]; 105% in experiment [5]; 98.9% in experiment [6]. In addition, the growth is 102% in [7]; 99.4% in experiment [8]; 111% in experiment [9]; 98.7% in experiment [10]; 105% in experiment [11]; 96.2% in experiment [12]. Further, the growth in experiment [13] is 90.4%; in experiment [14], 103%; in [15] it was 102%; in [16] it was 103%; in [17] it was 125%; in [18] it was 95.8%. Further, in [19], the growth was 107%.

Consider `O=C1OC(=O)C2C1C1(Cl)C(Cl)=C(Cl)C2(Cl)C2C(=O)OC(=O)C21` (stereo unspecified), for which the growth in experiment [1] is 103%; in experiment [2], 104%; in experiment [3], 89.1%; in [4], 106%; in [5] it was 101%; in experiment [6], 97.9%. In addition, the growth is 103% in [7]; 102% in [20]; 107% in experiment [9]; 88.7% in experiment [10]; 105% in experiment [12]; 84.4% in experiment [13]. Besides, the growth in [14] is 93%; in [15], 105%; in experiment [16], 106%; in experiment [17], 107%; in experiment [19] it was 105%.

Turning to `Oc1ccc(O)cc1`, the growth in experiment [1] was 101%; in [2], 97.7%; in experiment [3], 102%; in [4], 115%; in experiment [5] it was 99.1%; in [6], 89.2%. For the same compound, the growth is 103% in [20]; 92.6% in [8]; 112% in [9]; 104% in experiment [10]; 113% in [11]; 106% in experiment [12]. Moreover, the growth is 82% in experiment [13]; 128% in [14]; 85.4% in [15]; 97.9% in experiment [16]; 115% in [17]; 62.7% in experiment [18]. For the same compound, the growth in experiment [19] is 78.6%.

For the compound `C=CCc1cc(C(C)=O)cc(OC)c1O`, the growth in experiment [1] was 119%; in [2], 108%; in experiment [3], 89.2%; in [4], 105%; in experiment [5], 103%; in [6] it was 106%. Besides, the growth in experiment [20] is 97.8%; in experiment [8] it was 100%; in experiment [9] it was 110%; in experiment [10], 130%; in [11] it was 100%; in experiment [12], 105%. Further, the growth in [14] was 102%; in [15], 121%; in [16] it was 98.2%; in [17], 100%; in experiment [18], 106%; in experiment [19], 98%.

As to `CCOC(=O)c1ccc(NC(=S)P(=O)(c2ccccc2)c2ccccc2)cc1`, the growth in experiment [1] was 98.5%; in experiment [2], 111%; in experiment [3], 101%; in experiment [4], 106%; in [5] it was 99.2%; in [6], 80.1%. Further, the growth in experiment [7] was 104%; in [20], 99.4%; in experiment [9], 106%; in experiment [10] it was 119%; in experiment [12], 103%; in [13], 92.9%. The growth in [14] was 123%; in experiment [15] it was 102%; in experiment [16], 86.3%; in experiment [17] it was 86.3%; in experiment [18], 69.8%; in experiment [19], 52.6%.

For the compound `O=C(CCNNC(=O)c1ccncc1)NCc1ccccc1`, the growth in [1] is 81.8%; in experiment [2] it was 105%; in experiment [3], 89.4%; in [4], 98.1%; in experiment [5], 85.4%; in experiment [7], 89%. The growth was 88% in experiment [20]; 86.8% in [8]; 103% in [9]; 94.3% in experiment [10]; 106% in experiment [11]; 97.1% in experiment [12]. For the same compound, the growth in experiment [13] was 91.3%; in experiment [14], 133%; in [15], 93%; in [16], 109%; in [17], 110%; in experiment [18] it was 5.43% (active). Further, the growth in experiment [19] was 99%.

Turning to `O=C(O)[C@@H]1[C@H]2C[C@H]3c4[nH]c5ccccc5c4CCN3C[C@@H]2CC[C@@H]1O`, the growth in [1] was 106%; in experiment [2], 103%; in experiment [3], 88.4%; in experiment [4] it was 111%; in [5] it was 114%; in experiment [7], 111%. The growth in [20] is 99.4%; in [8] it was 103%; in experiment [9], 120%; in experiment [10] it was 30.5%; in [11] it was 110%; in experiment [12] it was 107%. The growth in [13] was 82.8%; in [14] it was 104%; in [15], 100%; in [16] it was 105%; in experiment [17], 130%; in experiment [18], 103%. In addition, in experiment [19], the growth is 139%.

As for `O=C1C=CC2=C3c4cc(O)c(O)cc4CC3(O)COC2=C1O` (stereo unspecified), the growth in experiment [1] was 105%; in [2], 100%; in experiment [3] it was 88%; in experiment [4] it was 104%; in experiment [5], 105%; in experiment [7], 138%. The growth is 98.1% in experiment [20]; 99.2% in experiment [8]; 119% in experiment [9]; 87.3% in experiment [10]; 101% in experiment [11]; 104% in [12]. Further, the growth was 86.6% in experiment [13]; 101% in [14]; 111% in experiment [15]; 111% in [16]; 99.1% in experiment [17]; 104% in [18]. The growth in experiment [19] was 103%.

As to `CC(C)=NNC(N)=S`, the growth in [1] is 73.5%; in experiment [2], 40.5%; in experiment [3], 93.5%; in experiment [4], 94.4%; in experiment [5], 88.2%; in [6] it was 77.9%. Moreover, the growth is 90.2% in [7]; 91% in [20]; 94.1% in experiment [9]; 112% in experiment [10]; 74.4% in experiment [12]; 79.3% in [13]. Besides, the growth in experiment [14] is 113%; in [15], 88.3%; in experiment [16], 83.3%; in experiment [17] it was 97.8%; in [18] it was 44.2%; in experiment [19] it was 60.4%.
